# Test results reported in PubChem BioAssay (Tox21).
# “And” between values parts separate entries of the source, which are not always exact repeats. Identical values can stand only once. Records with an inconclusive call do not appear. A call without a number means that no potency is given here. Some compounds were tested as several samples or in several runs, with calls that do not always agree. The source made the active and inactive calls. Unless noted, calls follow the shape of the dose curve; as a rule, active = well fitted curve in the direction sought with a large enough effect in the repeat runs; inconclusive = weak or mixed curves; inactive = no such curve, though single readings can be large; an effect the other way counts as inactive or inconclusive.
# Tests used:
# [1] = biological target: Estrogen receptor beta (Homo sapiens) (UniProt Q92731); test: qHTS assay to identify small molecule agonists of the estrogen receptor beta (ER-beta) signaling pathway (AID 1259377; active = well fitted activation curve with a large enough effect in the signal ratio in the repeat runs, not every such curve was filed as active; the % refers to the signal ratio)
# Outline: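 Measured by fluorescence intensity from a B/G FRET beta-lactamase substrate (2 h, room temperature) in ER-beta-UAS-bla HEK293T cells treated with DMSO-dissolved compounds for 16 hr at 37C and 5% CO2.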
# [2] = biological target: Estrogen receptor beta (Homo sapiens) (UniProt Q92731); test: qHTS assay to identify small molecule antagonists of the estrogen receptor beta (ER-beta) signaling pathway (AID 1259378; active = well fitted inhibition curve with a large enough effect in the signal ratio in the repeat runs, not every such curve was filed as active; the % refers to the signal ratio; also: potency is read from the fitted curve at half-maximal effect)
# Outline: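 ER-beta-UAS-bla HEK293T cells in 2% charcoal-stripped FBS medium treated with compound plus 1nM final 17-beta-estradiol for 16 hr at 37C. Beta-lactamase reporter read by FRET substrate fluorescence after 2 hours at room temperature.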
# [3] = qHTS assay to identify small molecule agonists of the androgen receptor (AR) signaling pathway in the presence of an antagonist - cell viability counter screen (AID 1259379); also: nearly all actives have a fitted effect of over 25% in size; also: potency is read from the fitted curve at half-maximal effect
# Outline: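 Nilutamide-containing (3.0uM final) MDA-kb2 cultures, 3,000 cells/well, were treated with compounds across 15 concentrations. After 16 hr at 37C with no CO2, cell viability was determined by CellTiter-Fluor fluorescence in the luciferase assay wells.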
# [4] = qHTS assay to identify small molecule agonists of the estrogen receptor beta (ER-beta) signaling pathway - cell viability counter screen (AID 1259380); also: nearly all actives have a fitted effect of over 30% in size; also: potency is read from the fitted curve at half-maximal effect
# Outline: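 Steps: plate ER-beta-UAS-bla HEK293T cells, rest 6 hr; add compounds in DMSO; incubate 16 hr at 37C, 5% CO2; add FRET substrate 2 hr; add CellTiter-Glo, wait 30 min at room temperature; read luminescence.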
# [5] = qHTS assay to identify small molecule antagonists of the estrogen receptor beta (ER-beta) signaling pathway - cell viability counter screen (AID 1259382); also: nearly all actives have a fitted effect of over 55% in size; also: potency is read from the fitted curve at half-maximal effect
# Outline: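 Viability is scored by CellTiter-Glo luminescence (30 min, room temperature) in ER-beta-UAS-bla HEK293T wells already read for reporter fluorescence. Compound exposure lasts 16 hr at 37C alongside 1nM 17-beta-estradiol in charcoal-stripped serum medium.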
# [6] = biological target: Estrogen receptor (Homo sapiens) (UniProt P03372); test: qHTS assay to identify small molecule agonists of the estrogen receptor alpha (ER-alpha) signaling pathway in the presence of an antagonist (AID 1259383; calls by dose curve; also: nearly all actives have a fitted effect of over 15% in size; also: potency is read from the fitted curve at half-maximal effect; as to activation: top concentration of the series differs between compounds)
# Outline: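 Readout was ERE-driven luciferase luminescence in VM7Luc4E2 cells, which express full-length ER-alpha endogenously. Compounds were tested at 15 concentrations for 22hr alongside 10.0nM ICI-182,780 (final concentration).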
# [7] = qHTS assay to identify small molecule agonists or antagonists of the thyroid stimulating hormone receptor (TSHR) signaling pathway - wild type cell line counter screen (AID 1259384; calls by dose curve)
# Outline: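 Wild-type Hek293 cells, 800/well, 18 h at 37C, then compound with Ro20-1724 for 30 min RT. cAMP by HTRF (cAMP-d2/anti-cAMP cryptate), 1 h RT, fluorescence read. 15 concentrations, triplicates.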
# [8] = biological target: Thyrotropin receptor (Homo sapiens) (UniProt P16473); test: qHTS assay to identify small molecule antagonists of the thyroid stimulating hormone receptor (TSHR) signaling pathway (AID 1259385; calls by dose curve; also: nearly all actives have a fitted effect of over 20% in size; also: potency is read from the fitted curve at half-maximal effect)
# Outline: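 TSHR-HEK293 cells (800/well) plated 18 h, then compounds with Ro20-1724 and TSH at 1.5 ng/mL final, 30 min at room temperature. cAMP quantified by HTRF (cAMP-d2/anti-cAMP-cryptate, 1 h); 15 concentrations in triplicate.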
# [9] = qHTS assay to identify small molecule agonists of the estrogen receptor alpha (ER-alpha) signaling pathway in the presence of an antagonist - cell viability counter screen (AID 1259386);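 also: cells exposed to compounds for 22 h at 37 °C before the viability read; nearly all actives have a fitted effect of over 30% in size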; also: potency is read from the fitted curve at half-maximal effect
# Outline: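 In this counter screen, compound effects on VM7Luc4E2 viability were tested in the presence of the antagonist ICI-182,780 at 10.0nM final. Compounds were dosed at 15 concentrations, exposure lasted 22hr, and the CellTiter-Fluor signal was read.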
# [10] = biological target: Androgen receptor (Homo sapiens) (UniProt P10275); test: qHTS assay to identify small molecule agonists of the androgen receptor (AR) signaling pathway in the presence of an antagonist (AID 1259381; calls by dose curve; also: nearly all actives have a fitted effect of over 15% in size)
# Outline: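 Reporter-gene luminescence from MDA-kb2 cells exposed 16hr at 37C (0% CO2) to 15-point compound titrations with 3.0uM final nilutamide as AR antagonist.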
# Thyrotropin receptor (Homo sapiens), sequence (P16473 whole entry, looked up): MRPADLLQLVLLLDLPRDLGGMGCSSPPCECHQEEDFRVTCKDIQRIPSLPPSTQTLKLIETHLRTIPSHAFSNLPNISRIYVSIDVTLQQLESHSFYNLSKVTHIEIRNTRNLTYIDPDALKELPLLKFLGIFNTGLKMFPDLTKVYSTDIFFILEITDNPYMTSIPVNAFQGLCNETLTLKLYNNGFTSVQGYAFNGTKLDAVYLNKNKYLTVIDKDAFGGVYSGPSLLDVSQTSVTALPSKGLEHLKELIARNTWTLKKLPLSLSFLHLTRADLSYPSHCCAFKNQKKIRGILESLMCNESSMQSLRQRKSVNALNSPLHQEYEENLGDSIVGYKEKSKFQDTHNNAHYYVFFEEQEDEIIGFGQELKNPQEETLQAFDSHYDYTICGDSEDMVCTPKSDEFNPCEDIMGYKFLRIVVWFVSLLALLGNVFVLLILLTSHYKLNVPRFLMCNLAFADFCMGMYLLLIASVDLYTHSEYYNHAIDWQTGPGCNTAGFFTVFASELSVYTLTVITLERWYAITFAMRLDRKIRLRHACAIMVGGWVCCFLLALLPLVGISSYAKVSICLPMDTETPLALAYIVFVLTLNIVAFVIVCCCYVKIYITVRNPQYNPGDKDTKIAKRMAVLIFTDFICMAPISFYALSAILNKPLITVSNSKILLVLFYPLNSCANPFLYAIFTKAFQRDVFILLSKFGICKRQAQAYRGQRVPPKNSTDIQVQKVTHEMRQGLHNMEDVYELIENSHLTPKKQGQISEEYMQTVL
# Androgen receptor (Homo sapiens), sequence (P10275 whole entry, looked up): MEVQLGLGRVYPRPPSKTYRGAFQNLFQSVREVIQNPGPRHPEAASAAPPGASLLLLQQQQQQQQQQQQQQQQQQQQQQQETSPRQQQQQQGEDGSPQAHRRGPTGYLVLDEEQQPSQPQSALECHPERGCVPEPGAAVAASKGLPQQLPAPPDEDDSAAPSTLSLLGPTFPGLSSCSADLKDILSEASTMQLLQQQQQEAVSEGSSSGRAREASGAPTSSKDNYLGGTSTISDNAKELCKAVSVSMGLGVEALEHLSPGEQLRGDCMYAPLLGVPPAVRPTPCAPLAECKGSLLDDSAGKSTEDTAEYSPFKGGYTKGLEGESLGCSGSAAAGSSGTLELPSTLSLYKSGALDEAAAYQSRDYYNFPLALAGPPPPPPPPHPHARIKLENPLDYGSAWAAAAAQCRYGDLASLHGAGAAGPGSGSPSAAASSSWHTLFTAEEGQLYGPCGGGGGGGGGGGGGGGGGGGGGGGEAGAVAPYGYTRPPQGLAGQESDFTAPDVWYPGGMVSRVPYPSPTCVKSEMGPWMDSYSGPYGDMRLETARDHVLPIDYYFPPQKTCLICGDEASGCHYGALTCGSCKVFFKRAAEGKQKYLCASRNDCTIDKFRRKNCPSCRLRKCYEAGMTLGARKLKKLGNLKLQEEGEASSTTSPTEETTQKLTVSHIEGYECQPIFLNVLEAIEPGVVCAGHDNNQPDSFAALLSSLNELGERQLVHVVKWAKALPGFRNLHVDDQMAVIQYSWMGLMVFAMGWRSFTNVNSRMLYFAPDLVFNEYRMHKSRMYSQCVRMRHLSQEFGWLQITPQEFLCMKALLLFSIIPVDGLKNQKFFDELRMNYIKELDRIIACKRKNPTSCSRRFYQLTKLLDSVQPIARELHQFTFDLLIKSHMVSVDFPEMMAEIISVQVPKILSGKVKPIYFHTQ
# Estrogen receptor (Homo sapiens), sequence (P03372 whole entry, looked up): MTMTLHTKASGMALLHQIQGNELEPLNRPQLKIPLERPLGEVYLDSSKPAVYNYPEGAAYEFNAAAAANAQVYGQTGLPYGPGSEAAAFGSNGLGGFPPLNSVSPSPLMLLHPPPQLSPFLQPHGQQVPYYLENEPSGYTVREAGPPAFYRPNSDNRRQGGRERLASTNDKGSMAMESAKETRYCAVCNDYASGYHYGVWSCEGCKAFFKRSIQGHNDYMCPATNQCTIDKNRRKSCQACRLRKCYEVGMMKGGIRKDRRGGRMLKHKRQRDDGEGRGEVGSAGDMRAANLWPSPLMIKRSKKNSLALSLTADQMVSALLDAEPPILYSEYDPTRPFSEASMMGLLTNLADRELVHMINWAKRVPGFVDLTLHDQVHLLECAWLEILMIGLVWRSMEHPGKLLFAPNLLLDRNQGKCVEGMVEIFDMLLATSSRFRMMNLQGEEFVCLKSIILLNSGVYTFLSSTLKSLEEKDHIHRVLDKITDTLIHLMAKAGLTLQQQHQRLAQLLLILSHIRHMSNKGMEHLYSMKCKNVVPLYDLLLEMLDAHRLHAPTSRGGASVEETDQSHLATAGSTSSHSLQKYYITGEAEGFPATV
# Estrogen receptor beta (Homo sapiens), sequence (Q92731 whole entry, looked up): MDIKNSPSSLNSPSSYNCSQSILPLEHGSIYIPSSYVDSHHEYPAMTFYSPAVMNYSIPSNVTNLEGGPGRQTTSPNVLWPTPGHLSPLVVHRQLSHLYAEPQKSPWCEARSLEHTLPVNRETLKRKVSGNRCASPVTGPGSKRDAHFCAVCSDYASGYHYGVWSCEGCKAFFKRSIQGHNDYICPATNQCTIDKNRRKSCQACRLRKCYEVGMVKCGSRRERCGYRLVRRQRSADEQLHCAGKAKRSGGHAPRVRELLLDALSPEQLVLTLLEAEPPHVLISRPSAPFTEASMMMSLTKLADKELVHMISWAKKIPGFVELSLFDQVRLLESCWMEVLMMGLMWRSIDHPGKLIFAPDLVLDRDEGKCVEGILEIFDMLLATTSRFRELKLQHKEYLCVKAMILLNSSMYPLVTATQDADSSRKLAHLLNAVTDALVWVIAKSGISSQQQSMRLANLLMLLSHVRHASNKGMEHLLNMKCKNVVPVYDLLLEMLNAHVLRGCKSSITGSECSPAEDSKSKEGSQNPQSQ
SMILES,Potency [1],Potency [2],Potency [3],Potency [4],Potency [5],Potency [6],Potency [7],Potency [8],Potency [9],Potency [10]
CNC(=O)/C=C(\C)OP(=O)(OC)OC,inactive,inactive,inactive,inactive,inactive,inactive,inactive,inactive,inactive,
CC1(C)C(C=C(Cl)Cl)C1C(=O)OC(C#N)c1ccc(F)c(Oc2ccccc2)c1 (centres undefined),inactive,inactive,inactive,inactive,inactive,inactive,inactive,inactive,inactive,
O=C(O)CCCCCCNC1c2ccccc2CCc2ccccc21,inactive,inactive,inactive,inactive,inactive,inactive,inactive,inactive,inactive,
CC(C)c1c(CN(C)C(C)Cc2ccccc2)n(C)n(-c2ccccc2)c1=O (centres undefined),inactive,21.1 µM (active),inactive,6.68 µM (active),inactive,inactive,,,inactive,
CC(C)N(C(=O)CCl)c1ccccc1,inactive,9.69 µM (active),54.5 µM (active),54.5 µM (active) and 27.3 µM (active),,inactive,,inactive,,inactive
O=[N+]([O-])c1ccccc1-c1ccccc1,inactive,inactive,inactive,inactive,inactive,inactive,inactive,,inactive,
CC(=O)C(Cl)C(=O)N(C)C (centres undefined),inactive,inactive,inactive,inactive,inactive,inactive,inactive,inactive,inactive,
c1ccc2nc(N3CCNCC3)ccc2c1,inactive,inactive,inactive,23.7 µM (active),inactive,inactive,,,,
O=C(NC(=O)c1ccccc1Cl)Nc1ccc(OC(F)(F)F)cc1,inactive,inactive,inactive,inactive,inactive,,inactive,inactive,inactive,inactive
COc1ccc2c(c1OC)C(=O)O[C@@H]2[C@H]1c2cc3c(cc2CCN1C)OCO3,inactive,inactive,inactive,inactive,inactive,,inactive,inactive,6.05 µM (active),inactive
CC(C)C(Br)C(=O)NC(N)=O (centres undefined),inactive,inactive,inactive,inactive,inactive,inactive,inactive,inactive,inactive,
O=S(=O)(O)F,inactive,inactive,inactive,inactive,inactive,inactive,inactive,inactive,inactive,
CCOP(=S)(OCC)Oc1cc(C)nc(N(CC)CC)n1,inactive,inactive,inactive,inactive,inactive,inactive,inactive,30.6 µM (active),inactive,inactive
CCC1COC(Cn2cncn2)(c2ccc(Cl)cc2Cl)O1 (centres undefined),inactive,inactive,inactive,inactive,inactive,inactive,inactive,inactive,inactive,
CC(Cc1ccc(OCC(=O)O)cc1)NCC(O)c1csc(C(F)(F)F)n1 (centres undefined),inactive,inactive,inactive,inactive,inactive,inactive,inactive,inactive,,
CN/C(=N\[N+](=O)[O-])NCc1cnc(Cl)s1,inactive,inactive,inactive,inactive,inactive,inactive,,,inactive,
Cc1cnc2c(C(=O)O)c(Cl)ccc2c1,inactive,inactive,inactive,inactive,inactive,inactive,,,inactive,
ClC(Cl)C(Cl)(Cl)Cl,inactive,inactive,inactive,inactive,inactive,inactive,,inactive,inactive,
COc1cnc(OC)n2nc(NS(=O)(=O)c3c(OCC(F)F)cccc3C(F)(F)F)nc12,inactive,inactive,inactive,inactive,inactive,inactive,,inactive,inactive,
CCC1(CC)C(=O)N=C(O)NC1=O,inactive,inactive,inactive,inactive,inactive,inactive,,,inactive,
C=Cc1cccc(CCl)c1,inactive,inactive,inactive,inactive,inactive,inactive,,inactive,inactive,
CC(C)=CC1C(C(=O)OC(C#N)c2cccc(Oc3ccccc3)c2)C1(C)C (centres undefined),inactive,inactive,inactive,inactive,inactive,,inactive,inactive,inactive,inactive
CC1(C)[C@H](/C=C2\CCSC2=O)[C@@H]1C(=O)OCc1coc(Cc2ccccc2)c1,inactive,inactive,inactive,inactive,inactive,inactive,inactive,,inactive,
OCC(Br)CBr (centres undefined),inactive,inactive,inactive,inactive,inactive,inactive,inactive,inactive,inactive,
CCNc1nc(NC(C)C(C)C)nc(SC)n1 (centres undefined),inactive,inactive,inactive,inactive,inactive,inactive,,,inactive,
COC(=O)C(C)N(C(=O)c1ccco1)c1c(C)cccc1C (centres undefined),inactive,inactive,inactive,inactive,inactive,inactive,inactive,inactive,inactive,
CCCCCCCCCCCCCCn1cc[n+](C)c1,inactive,inactive,7.71 µM (active) and 1.7 µM (active),30.7 µM (active) and 60.4 µM (active),34.4 µM (active) and 34 µM (active) and inactive,inactive,inactive,,15.4 µM (active) and 24.1 µM (active),

SMILES,Potency [1],Potency [2],Potency [3],Potency [4],Potency [5],Potency [6],Potency [7],Potency [8],Potency [9],Potency [10]
C=CC(=C)C,inactive,inactive,inactive,inactive,inactive,inactive,inactive,inactive,inactive,
O=C(Cl)c1ccccc1F,inactive,inactive,inactive,inactive,inactive,inactive,inactive,inactive,inactive,
C#CCO,inactive,inactive,inactive,inactive,inactive,inactive,inactive,,inactive,
CNC(=O)CSP(=O)(OC)OC,inactive,inactive,inactive,inactive,inactive,inactive,inactive,inactive,inactive,
CCCCCCCc1ccc(O)cc1,inactive,54.5 µM (active),inactive,54.5 µM (active),48.6 µM (active),inactive,,inactive,,inactive
CN1[C@@H]2CC[C@H]1CC(O)C2 (some centres undefined),inactive,inactive,inactive,inactive,inactive,inactive,,,inactive,
Nc1nc(N)nc(Cl)n1,inactive,inactive,inactive,inactive,inactive,inactive,,inactive,inactive,
Clc1ccc(C2(Cn3cncn3)OCCO2)c(Cl)c1,inactive,inactive,inactive,inactive,inactive,inactive,,inactive,inactive,
CC(Cl)CCl (centres undefined),inactive,inactive,inactive,inactive,inactive,inactive,,inactive,inactive,
CCN(CC)CCN1C(=O)CN=C(c2ccccc2F)c2cc(Cl)ccc21,inactive,inactive,inactive,inactive,inactive,inactive,inactive,inactive,inactive,
CCC(C)Nc1c([N+](=O)[O-])cc(C(C)(C)C)cc1[N+](=O)[O-] (centres undefined),inactive,inactive,inactive,inactive,inactive,inactive,inactive,,inactive,
O=[N+]([O-])c1ccc(CCl)cc1,inactive,inactive,inactive,inactive,inactive,inactive,inactive,inactive,inactive,
O=NN(CCO)CCO,inactive,inactive,inactive,,inactive,inactive,,inactive,inactive,inactive
COc1ccc(Cc2nccc3cc(OC)c(OC)cc23)cc1OC,inactive,inactive,18.8 µM (active),,inactive,,inactive,inactive,13.3 µM (active),inactive
[O]=[Cr][O][Cr]=[O],inactive,inactive,inactive,,inactive,inactive,,,inactive,
COCCC#N,inactive,inactive,inactive,,inactive,,inactive,inactive,inactive,
COc1ccc2c3c1O[C@H]1[C@H](O)CC[C@H]4[C@@H](C2)N(C)CC[C@@]341,inactive,inactive,inactive,inactive,inactive,,inactive,inactive,inactive,
COC(=O)c1ccccc1S(=O)(=O)NC(=O)Nc1nc(C)nc(OC)n1,inactive,inactive,inactive,inactive,inactive,,,inactive,inactive,
COP(=S)(NC(C)C)Oc1ccc(C)cc1[N+](=O)[O-] (centres undefined),inactive,30.6 µM (active),inactive,,inactive,inactive,,inactive,inactive,
CCOC(=O)Cc1ccccc1,inactive,inactive,inactive,,inactive,inactive,inactive,inactive,inactive,inactive
Cc1cc2c3c(c1)C(c1ccccc1)=N[C@@H](NC(=O)c1ccncc1)C(=O)N3CC2,inactive,inactive,inactive,,inactive,inactive,inactive,inactive,inactive,
c1ccc(Nc2ccc(Nc3ccccc3)cc2)cc1,inactive,0.136 µM (active),inactive,,inactive,54.3 µM (active),inactive,inactive,,
[O-][Cl+3]([O-])([O-])O,inactive,inactive,inactive,inactive,inactive,,,,inactive,
CCCCCON=O,inactive,inactive,inactive,inactive,inactive,,inactive,inactive,,
Cc1ccn2nc(S(=O)(=O)Nc3c(F)cccc3F)nc2n1,inactive,inactive,inactive,inactive,inactive,,inactive,inactive,inactive,
CN(C)c1ccc(N)cc1,inactive,23.7 µM (active),59.6 µM (active),,,inactive,,,53.2 µM (active),inactive
